Experimental data: the supplement of paper PMC10849652
Of roughly 8,800 targets only a part is listed; those with a hit were picked by preference. About 0.5% of all pairs of compound and target were hits.

How the values were obtained:
Test in all cases: log2 fold change, soluble protein after heating vs DMSO (PISA); higher = thermal stabilisation; K562 lysate, 10 uM; active = over 0.2 and 3.5 SD of the protein, either way, in both replicates (recomputed)
erlotinib = compound: C#Cc1cccc(Nc2ncnc3cc(OCCOC)c(OCCOC)cc23)c1 [erlotinib]
Summary of the method: (§1)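 A 30 min treatment with 10 μM compound was applied to crude K562 extract at 1 mg/mL protein in PBS pH 7.4 with 1 mM MgCl2. Heating for 3 min spanned 48°C-58°C, after which aliquots were pooled, adjusted to 0.5% NP-40 at 4°C and spun at 21,000xg for 90 min. TMTpro 16plex LC-MS/MS of the supernatant, with channel sums equalised, gave values recorded as log-two fold change in thermal stability against solvent controls, from duplicates.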

[1] = compound: C/C(=N\NC(=O)C1=CC(=CC=C1)S(=O)(=O)N2CCOCC2)/C3=C(C=CC(=C3)Cl)O
Summary of the method: as §1

[2] = compound: C1=CC(=CC=C1C2=NC3=C(N2)C=C(C=C3)C(=O)N)OC4=CC=C(C=C4)Cl
Summary of the method: as §1

[3] = compound: C1=CC2=C(C=CC(=C2)/C=C\3/C(=O)NC(=NCC4=CC=CS4)S3)N=C1
Summary of the method: as §1

[4] = compound: C1=CC2=NC=CN=C2C=C1/C=C/3\C(=O)NC(=O)S3
Summary of the method: as §1

[5] = compound: C1=CC=C(C=C1)C2=NC(=C(N2)C3=CC=NC=C3)C4=CC(=C(C=C4)Cl)O
Summary of the method: as §1

[6] = compound: C1=CC=C2C(=C1)C3=NNC4=CC=CC(=C43)C2=O
Summary of the method: as §1

[7] = compound: C1CCN(C1)C(=O)NC2=CC=CC(=C2)NC3=NC=C(C(=N3)NCCC4=CN=CN4)Br
Summary of the method: as §1

[8] = compound: C1CN(CCC1(CC2=CC=C(C=C2)Cl)N)C3=NC=NC4=C3C=CN4
Summary of the method: as §1

IRAK-1-4 Inhibitor I = compound: C1COCCN1CCN2C3=CC=CC=C3N=C2NC(=O)C4=CC(=CC=C4)[N+](=O)[O-] [IRAK-1-4 Inhibitor I]
Summary of the method: as §1

Measured: log2 fold change

MARK3 (UniProt P27448)
UniProt P27448, sequence (P27448 whole entry, looked up): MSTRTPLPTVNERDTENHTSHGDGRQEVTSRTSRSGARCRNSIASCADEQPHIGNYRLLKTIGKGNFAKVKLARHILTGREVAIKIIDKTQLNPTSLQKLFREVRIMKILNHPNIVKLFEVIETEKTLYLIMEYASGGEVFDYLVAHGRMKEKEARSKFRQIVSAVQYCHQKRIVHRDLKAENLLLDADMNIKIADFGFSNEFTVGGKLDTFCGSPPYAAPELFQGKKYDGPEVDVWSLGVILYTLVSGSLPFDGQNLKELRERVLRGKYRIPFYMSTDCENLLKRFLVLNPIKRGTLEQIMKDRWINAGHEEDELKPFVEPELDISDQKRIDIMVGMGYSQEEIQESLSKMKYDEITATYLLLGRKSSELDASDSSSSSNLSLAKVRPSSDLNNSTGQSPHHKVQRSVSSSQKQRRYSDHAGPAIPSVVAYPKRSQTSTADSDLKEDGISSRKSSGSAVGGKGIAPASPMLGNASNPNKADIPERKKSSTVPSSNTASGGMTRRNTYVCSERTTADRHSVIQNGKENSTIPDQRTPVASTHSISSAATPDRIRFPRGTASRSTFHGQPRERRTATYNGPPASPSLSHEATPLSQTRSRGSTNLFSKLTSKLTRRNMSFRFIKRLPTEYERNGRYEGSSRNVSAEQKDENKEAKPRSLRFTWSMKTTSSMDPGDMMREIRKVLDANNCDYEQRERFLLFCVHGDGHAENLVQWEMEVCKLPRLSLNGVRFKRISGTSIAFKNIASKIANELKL
inactive: erlotinib 0.089 | [1] -0.074 | [2] -0.007 | [3] 0.07 | [4] -0.051 | [5] 0.016 | [6] -0.218 | [7] -0.213 | [8] -0.023 | IRAK-1-4 Inhibitor I -0.035

MRPL15 (UniProt Q9P015)
inactive: erlotinib 0.037 | [1] -0.16 | [2] 0.051 | [3] -0.026 | [4] -0.055 | [5] -0.017 | [6] 0.004 | [7] -0.023 | [8] -0.016 | IRAK-1-4 Inhibitor I 0.034

LUZP1 (UniProt Q86V48)
inactive: erlotinib -0.074 | [1] -0.06 | [2] -0.033 | [3] 0.027 | [4] -0.028 | [5] -0.009 | [6] 0.031 | [7] -0.009 | [8] 0.009 | IRAK-1-4 Inhibitor I 0.085

LAS1L (UniProt Q9Y4W2)
inactive: erlotinib 0.053 | [1] -0.011 | [2] -0.003 | [3] -0.018 | [4] 0.022 | [5] 0.007 | [6] 0.028 | [7] -0.004 | [8] -0.027 | IRAK-1-4 Inhibitor I -0.002

L3HYPDH (UniProt Q96EM0)
inactive: erlotinib -0.004 | [1] 0.057 | [2] 0.028 | [3] -0.027 | [4] 0.033 | [5] -0.03 | [6] -0.048 | [7] 0 | [8] 0.038 | IRAK-1-4 Inhibitor I 0.029

LYN (UniProt P07948)
inactive: erlotinib 0.054 | [1] -0.047 | [2] 0.026 | [3] -0.011 | [4] -0.07 | [5] -0.022 | [6] 0.025 | [7] 0.07 | [8] -0.042 | IRAK-1-4 Inhibitor I 0.487

MPP5 (UniProt Q8N3R9)
UniProt Q8N3R9, sequence (Q8N3R9 whole entry, looked up): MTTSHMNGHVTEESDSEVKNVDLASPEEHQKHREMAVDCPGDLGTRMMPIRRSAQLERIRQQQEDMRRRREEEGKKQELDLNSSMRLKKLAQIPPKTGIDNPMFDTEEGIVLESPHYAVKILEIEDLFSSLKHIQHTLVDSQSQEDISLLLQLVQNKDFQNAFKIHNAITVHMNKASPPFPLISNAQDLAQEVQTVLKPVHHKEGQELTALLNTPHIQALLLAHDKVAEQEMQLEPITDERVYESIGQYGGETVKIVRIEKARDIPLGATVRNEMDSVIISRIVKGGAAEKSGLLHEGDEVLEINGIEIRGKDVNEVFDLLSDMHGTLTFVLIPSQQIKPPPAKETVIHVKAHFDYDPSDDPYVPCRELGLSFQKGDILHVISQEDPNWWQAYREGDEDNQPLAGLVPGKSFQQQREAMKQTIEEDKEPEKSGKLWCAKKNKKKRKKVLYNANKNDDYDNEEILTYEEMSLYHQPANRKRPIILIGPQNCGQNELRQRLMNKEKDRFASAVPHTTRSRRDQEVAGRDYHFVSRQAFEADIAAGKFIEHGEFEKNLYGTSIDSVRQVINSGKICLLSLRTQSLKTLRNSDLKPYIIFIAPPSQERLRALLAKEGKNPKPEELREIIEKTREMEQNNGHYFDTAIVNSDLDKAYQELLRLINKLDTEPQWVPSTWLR
inactive: erlotinib 0.039 | [1] -0.009 | [2] 0.027 | [3] -0.016 | [4] 0.038 | [5] 0.01 | [6] -0.038 | [7] -0.028 | [8] -0.013 | IRAK-1-4 Inhibitor I 0.085

METTL2A (UniProt Q96IZ6)
inactive: erlotinib 0.023 | [1] -0.009 | [2] -0.026 | [3] 0.037 | [4] 0 | [5] -0.018 | [6] -0.026 | [7] 0.002 | [8] 0.166 | IRAK-1-4 Inhibitor I 0.042

MPI (UniProt P34949)
inactive: erlotinib 0.02 | [1] 0.045 | [2] 0.046 | [3] -0.018 | [4] -0.014 | [5] 0.022 | [6] -0.02 | [7] -0.003 | [8] 0.038 | IRAK-1-4 Inhibitor I 0.035

MIPEP (UniProt Q99797)
inactive: erlotinib -0.048 | [1] -0.06 | [2] 0.005 | [3] 0.021 | [4] 0.019 | [5] -0.029 | [6] -0.008 | [7] 0.006 | [8] 0.005 | IRAK-1-4 Inhibitor I -0.004

LIG3 (UniProt P49916)
UniProt P49916, sequence (P49916 whole entry, looked up): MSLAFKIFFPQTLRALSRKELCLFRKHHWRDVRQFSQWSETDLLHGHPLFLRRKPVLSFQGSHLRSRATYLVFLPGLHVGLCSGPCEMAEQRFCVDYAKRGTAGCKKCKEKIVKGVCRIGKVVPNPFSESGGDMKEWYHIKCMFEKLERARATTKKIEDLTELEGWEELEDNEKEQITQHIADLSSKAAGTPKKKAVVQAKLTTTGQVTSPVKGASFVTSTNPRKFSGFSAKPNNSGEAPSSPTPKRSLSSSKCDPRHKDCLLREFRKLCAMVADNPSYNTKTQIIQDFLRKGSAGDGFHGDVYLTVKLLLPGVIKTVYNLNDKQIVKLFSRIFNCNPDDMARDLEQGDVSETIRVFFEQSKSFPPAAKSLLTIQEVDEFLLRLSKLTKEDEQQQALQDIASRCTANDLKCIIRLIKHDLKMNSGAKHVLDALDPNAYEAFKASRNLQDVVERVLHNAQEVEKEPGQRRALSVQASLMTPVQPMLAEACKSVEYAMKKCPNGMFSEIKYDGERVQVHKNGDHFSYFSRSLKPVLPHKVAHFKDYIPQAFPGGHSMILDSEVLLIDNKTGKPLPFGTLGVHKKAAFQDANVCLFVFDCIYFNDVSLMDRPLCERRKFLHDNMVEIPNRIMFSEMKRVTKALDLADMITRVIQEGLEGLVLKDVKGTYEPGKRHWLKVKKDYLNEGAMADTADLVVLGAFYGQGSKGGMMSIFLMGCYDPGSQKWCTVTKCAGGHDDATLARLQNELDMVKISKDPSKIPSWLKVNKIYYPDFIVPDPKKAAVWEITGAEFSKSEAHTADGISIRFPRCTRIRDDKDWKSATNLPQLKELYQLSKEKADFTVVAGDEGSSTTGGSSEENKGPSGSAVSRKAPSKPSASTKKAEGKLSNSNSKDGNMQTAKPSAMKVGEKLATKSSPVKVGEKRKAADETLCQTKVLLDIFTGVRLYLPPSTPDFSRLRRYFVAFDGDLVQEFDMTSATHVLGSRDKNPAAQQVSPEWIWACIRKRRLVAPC
inactive: erlotinib -0.003 | [1] 0.027 | [2] -0.04 | [3] 0.009 | [4] -0.006 | [5] 0.011 | [6] -0.013 | [7] 0 | [8] -0.036 | IRAK-1-4 Inhibitor I -0.035

LSM8 (UniProt O95777)
UniProt O95777, sequence (O95777 whole entry, looked up): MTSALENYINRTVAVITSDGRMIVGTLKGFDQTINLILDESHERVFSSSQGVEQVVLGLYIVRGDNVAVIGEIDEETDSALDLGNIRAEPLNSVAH
inactive: erlotinib -0.034 | [1] 0.003 | [2] -0.003 | [3] 0.027 | [5] -0.026 | [6] 0.066 | [7] -0.008 | [8] -0.021 | IRAK-1-4 Inhibitor I 0.028
active: [4] 0.423

KIF26A (UniProt Q9ULI4)
inactive: erlotinib 0.117 | [1] -0.053 | [2] -0.089 | [3] 0.012 | [4] -0.022 | [5] -0.019 | [6] 0.159 | [7] 0.108 | [8] 0.249 | IRAK-1-4 Inhibitor I 0.093

MAPKAPK5 (UniProt Q8IW41)
inactive: erlotinib -0.058 | [1] -0.045 | [2] 0.016 | [3] 0.12 | [4] 0.007 | [5] -0.024 | [7] 0.035 | [8] 0.031 | IRAK-1-4 Inhibitor I -0.049
active: [6] 0.276

MAP4 (UniProt E7EVA0)
inactive: erlotinib 0.056 | [1] 0.01 | [2] 0.113 | [3] 0.045 | [4] -0.072 | [5] -0.004 | [6] -0.076 | [7] 0.071 | [8] 0.061 | IRAK-1-4 Inhibitor I 0.037

KLC1 isoform 6 (UniProt Q07866)
UniProt Q07866, sequence (Q07866 whole entry, looked up): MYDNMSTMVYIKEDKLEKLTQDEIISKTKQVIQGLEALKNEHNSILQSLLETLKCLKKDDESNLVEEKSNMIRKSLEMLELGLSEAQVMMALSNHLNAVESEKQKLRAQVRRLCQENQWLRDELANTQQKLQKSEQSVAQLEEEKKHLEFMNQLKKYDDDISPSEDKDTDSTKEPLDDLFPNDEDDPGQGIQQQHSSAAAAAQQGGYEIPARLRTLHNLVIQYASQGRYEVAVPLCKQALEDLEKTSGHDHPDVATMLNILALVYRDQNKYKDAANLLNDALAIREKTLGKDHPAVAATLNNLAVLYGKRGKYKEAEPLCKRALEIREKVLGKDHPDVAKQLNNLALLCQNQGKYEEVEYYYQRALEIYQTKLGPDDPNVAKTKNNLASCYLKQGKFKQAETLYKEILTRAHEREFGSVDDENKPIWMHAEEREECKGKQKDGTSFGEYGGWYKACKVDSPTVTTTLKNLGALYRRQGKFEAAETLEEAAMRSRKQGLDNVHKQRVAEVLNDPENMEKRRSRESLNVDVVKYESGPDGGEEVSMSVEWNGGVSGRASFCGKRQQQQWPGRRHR
inactive: erlotinib -0.02 | [1] -0.023 | [2] 0.002 | [3] 0 | [4] -0.033 | [5] 0.002 | [6] -0.007 | [7] -0.027 | [8] -0.01 | IRAK-1-4 Inhibitor I 0.011

MED13L (UniProt Q71F56)
inactive: erlotinib 0.048 | [1] -0.049 | [2] 0.03 | [3] 0.024 | [4] 0.034 | [5] -0.014 | [6] -0.035 | [7] 0.024 | [8] 0.013 | IRAK-1-4 Inhibitor I 0.061

KIF2C (UniProt Q99661)
inactive: erlotinib 0.019 | [1] 0.033 | [2] -0.008 | [3] -0.01 | [4] -0.008 | [5] 0.002 | [6] -0.033 | [7] 0.015 | [8] -0.006 | IRAK-1-4 Inhibitor I -0.019

KIF11 (UniProt P52732)
inactive: erlotinib -0.014 | [1] 0.012 | [2] -0.016 | [3] -0.004 | [4] -0.004 | [5] -0.004 | [6] -0.023 | [7] -0.005 | [8] -0.013 | IRAK-1-4 Inhibitor I -0.033

LARS2 (UniProt Q15031)
inactive: erlotinib 0.027 | [1] 0.033 | [3] -0.012 | [4] -0.041 | [5] 0.014 | [6] 0.029 | [7] 0.03 | [8] 0.039 | IRAK-1-4 Inhibitor I -0.021
active: [2] 0.549

MARF1 (UniProt Q9Y4F3)
inactive: erlotinib 0.025 | [1] 0.231 | [2] 0.043 | [3] -0.157 | [4] 0.122 | [5] 0.019 | [6] 0.073 | [7] -0.111 | [8] -0.035 | IRAK-1-4 Inhibitor I -0.003

MPZL1 (UniProt O95297)
UniProt O95297, sequence (O95297 whole entry, looked up): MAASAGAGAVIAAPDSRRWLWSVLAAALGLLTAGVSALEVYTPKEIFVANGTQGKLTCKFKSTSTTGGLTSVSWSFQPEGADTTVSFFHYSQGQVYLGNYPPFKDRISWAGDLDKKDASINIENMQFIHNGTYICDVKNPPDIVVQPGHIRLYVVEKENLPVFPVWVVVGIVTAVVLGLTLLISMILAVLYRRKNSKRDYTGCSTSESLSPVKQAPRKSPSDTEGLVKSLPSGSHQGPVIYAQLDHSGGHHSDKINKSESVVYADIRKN
inactive: erlotinib -0.057 | [1] 0.068 | [2] -0.036 | [3] 0.003 | [4] -0.042 | [5] 0.017 | [6] -0.005 | [7] 0.015 | [8] -0.04 | IRAK-1-4 Inhibitor I 0.015

MAP4K2 (UniProt Q12851)
inactive: erlotinib 0.001 | [1] -0.202 | [2] -0.082 | [3] -0.195 | [4] 0.05 | [5] -0.057 | [6] 0.355 | [7] 0.288 | [8] -0.205 | IRAK-1-4 Inhibitor I -0.046

KNL1 (UniProt Q8NG31)
inactive: erlotinib -0.005 | [1] -0.015 | [2] 0.002 | [3] 0 | [4] -0.017 | [5] 0.019 | [6] -0.015 | [7] 0.006 | [8] -0.007 | IRAK-1-4 Inhibitor I 0.002

MAP2K5 (UniProt Q13163)
UniProt Q13163, sequence (Q13163 whole entry, looked up): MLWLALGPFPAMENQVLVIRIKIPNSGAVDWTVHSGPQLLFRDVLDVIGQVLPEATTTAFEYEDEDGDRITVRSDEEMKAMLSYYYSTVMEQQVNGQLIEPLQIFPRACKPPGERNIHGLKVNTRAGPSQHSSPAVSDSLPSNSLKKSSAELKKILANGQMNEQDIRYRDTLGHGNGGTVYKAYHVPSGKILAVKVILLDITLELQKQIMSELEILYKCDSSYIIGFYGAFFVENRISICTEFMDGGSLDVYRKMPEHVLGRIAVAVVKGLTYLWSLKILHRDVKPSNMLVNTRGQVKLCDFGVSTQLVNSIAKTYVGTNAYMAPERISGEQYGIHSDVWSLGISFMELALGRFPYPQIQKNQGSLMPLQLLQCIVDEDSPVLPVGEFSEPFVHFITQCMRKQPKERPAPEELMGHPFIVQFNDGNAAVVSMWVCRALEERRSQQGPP
inactive: erlotinib 0.16 | [1] 0.153 | [2] -0.024 | [3] 0.142 | [4] -0.097 | [5] -0.015 | [6] 0.06 | [7] -0.007 | [8] -0.024 | IRAK-1-4 Inhibitor I 0.144

KNSTRN (UniProt Q9Y448)
UniProt Q9Y448, sequence (Q9Y448 whole entry, looked up): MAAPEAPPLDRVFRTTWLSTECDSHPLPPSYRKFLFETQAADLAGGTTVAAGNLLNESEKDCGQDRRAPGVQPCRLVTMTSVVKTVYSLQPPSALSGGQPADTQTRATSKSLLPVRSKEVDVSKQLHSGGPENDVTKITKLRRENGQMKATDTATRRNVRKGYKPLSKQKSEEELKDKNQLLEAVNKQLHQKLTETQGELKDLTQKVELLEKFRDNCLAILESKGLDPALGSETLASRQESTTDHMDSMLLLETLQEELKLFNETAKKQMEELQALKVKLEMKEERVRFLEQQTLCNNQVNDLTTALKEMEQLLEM
inactive: erlotinib -0.007 | [1] -0.003 | [2] -0.018 | [3] 0.006 | [4] -0.018 | [5] 0.015 | [6] 0.012 | [7] 0.036 | [8] -0.061 | IRAK-1-4 Inhibitor I -0.039

MACO1 (UniProt Q8N5G2)
active: [6] -0.336
inactive: erlotinib -0.072 | [1] -0.009 | [2] -0.005 | [3] -0.161 | [4] 0.062 | [5] -0.022 | [7] 0 | [8] 0.012 | IRAK-1-4 Inhibitor I 0.022

MAP2K2 (UniProt P36507)
inactive: erlotinib 0.049 | [1] 0.005 | [2] 0.023 | [3] -0.023 | [4] -0.006 | [5] 0.001 | [6] 0.249 | [7] 0.219 | [8] 0.017 | IRAK-1-4 Inhibitor I 0

LSG1 (UniProt Q9H089)
UniProt Q9H089, sequence (Q9H089 whole entry, looked up): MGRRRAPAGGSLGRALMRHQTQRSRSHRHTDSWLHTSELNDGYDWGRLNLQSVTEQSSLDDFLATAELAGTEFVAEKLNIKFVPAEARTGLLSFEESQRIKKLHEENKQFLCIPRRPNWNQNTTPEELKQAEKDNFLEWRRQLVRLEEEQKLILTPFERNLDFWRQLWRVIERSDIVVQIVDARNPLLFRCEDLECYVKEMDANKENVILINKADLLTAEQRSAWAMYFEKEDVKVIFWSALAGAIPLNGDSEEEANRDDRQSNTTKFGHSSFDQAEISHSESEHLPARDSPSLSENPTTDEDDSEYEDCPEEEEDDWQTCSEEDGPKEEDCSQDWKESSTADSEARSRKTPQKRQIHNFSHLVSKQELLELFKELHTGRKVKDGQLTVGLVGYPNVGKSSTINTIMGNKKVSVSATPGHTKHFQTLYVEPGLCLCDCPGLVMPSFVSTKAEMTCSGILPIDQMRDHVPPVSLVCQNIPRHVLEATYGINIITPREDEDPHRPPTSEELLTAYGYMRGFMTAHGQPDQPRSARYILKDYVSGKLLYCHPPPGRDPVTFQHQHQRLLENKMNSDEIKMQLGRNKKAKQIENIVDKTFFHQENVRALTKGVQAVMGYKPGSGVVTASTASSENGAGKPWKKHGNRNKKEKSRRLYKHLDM
inactive: erlotinib 0.044 | [1] 0.036 | [2] -0.059 | [3] -0.136 | [4] -0.021 | [5] 0 | [6] -0.114 | [7] -0.031 | [8] 0.103 | IRAK-1-4 Inhibitor I -0.048

MECR (UniProt Q9BV79)
inactive: erlotinib -0.019 | [1] 0.027 | [2] -0.005 | [3] -0.028 | [4] 0.012 | [5] -0.038 | [6] -0.035 | [7] -0.053 | [8] 0.079 | IRAK-1-4 Inhibitor I 0.025
